POLH inh: qHTS for Inhibitors of Polymerase Eta | recombinant Pol eta, fluorescent DNA replication assay | 390,000 compounds, 1.2% hits | AID 588591, 2011 | DNA polymerase eta (Homo sapiens), Q9Y253 | Potency, µM (series often up to 114 µM), inactives show top-dose activity change, negative = inhibition, hits mostly inhibitors; also: % is scaled to controls: 0 for no effect and ±100 for the full control effect
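Fluorescent replication assay: 50 nM final substrate added after a 15 min room-temperature compound preincubation with 10 nM enzyme. Signal taken at 0 min and again at 10 min.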
APEX1 inh: qHTS Assay for Inhibitors of the Human Apurinic/apyrimidinic Endonuclease 1 (APE1); 350,000 compounds, 0.35% hits; Potency, µM (top dose mostly 65.8 µM), without a hit: top-dose activity change, negative = inhibition, most hits filed as inhibitors; recombinant APE1, TAMRA/BHQ-2 abasic DNA cleavage fluorescence;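 also: plate controls were vehicle for no effect and reference inhibitor for full effect; nearly all actives have a fitted effect of over 55% in size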
Target sequence (P27695 whole entry, looked up): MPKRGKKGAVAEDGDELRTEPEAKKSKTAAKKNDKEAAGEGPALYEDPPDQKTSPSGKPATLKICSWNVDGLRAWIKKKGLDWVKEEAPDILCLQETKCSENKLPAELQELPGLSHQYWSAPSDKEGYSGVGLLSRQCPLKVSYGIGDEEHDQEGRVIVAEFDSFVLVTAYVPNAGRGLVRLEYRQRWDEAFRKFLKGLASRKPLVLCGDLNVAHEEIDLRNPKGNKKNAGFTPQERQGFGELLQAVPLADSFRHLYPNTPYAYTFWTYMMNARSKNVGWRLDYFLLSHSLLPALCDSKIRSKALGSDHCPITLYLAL
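Enzyme (0.75 nM final) and test compound are incubated 15 min at room temperature before adding 50 nM quenched THF abasic-site duplex. Cleavage dequenches TAMRA, followed at 525/598 nm over three reads one minute apart.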
Pol kappa inh: qHTS for Inhibitors of Polymerase Kappa | DNA polymerase kappa (Homo sapiens), Q9UBT6 | purified Pol kappa, fluorescent DNA synthesis assay, 10 min | Potency, µM (titrated, usually from 107 µM), without a hit: top-dose activity, negative = inhibition, hits mostly inhibitors | 400,000 compounds, 0.53% hits; also: % is scaled to controls: 0 for no effect and ±100 for the full control effect
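Activity was followed as the change in fluorescence between reads at 0 and 10 min after starting the reaction with 50 nM substrate. Beforehand, 10 nM polymerase had been preincubated with compound for 15 min at room temperature.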
Pol iota inh: qHTS for Inhibitors of Polymerase Iota; DNA polymerase iota (Homo sapiens), Q9UNA4; Pol iota fluorescent replication assay, 10 min; Potency, µM (series often up to 115 µM), without a hit: at the top dose activity, negative = inhibition, actives largely listed as inhibitors; 390,000 compounds, 1% hits
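Pol iota at 10 nM preincubated 15 min with compounds at room temperature; reaction started with fluorescent substrate, 50 nM final. Fluorescence read kinetically at 0 and 10 min; buffer-only wells as negative control.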
L3MBTL1 inh: qHTS Assay for the Inhibitors of L3MBTL1; Lethal(3)malignant brain tumor-like protein 1 (Homo sapiens), Q9Y468; 230,000 compounds, 0.66% hits; AlphaScreen L3MBTL1–H3K9me1 peptide binding; AID 485360, 2010; Potency, µM (doses to about 57.1 µM), without a hit: top-dose activity, negative = inhibition, actives largely listed as inhibitors; also: % is scaled to controls: 0 for no effect and ±100 for the full control effect; nearly all actives have a fitted effect of over 60% in size
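Read-out is AlphaScreen signal from streptavidin donor and nickel chelate acceptor beads (10 ug/mL final each) bridging L3MBTL1 (50 nM) and biotinylated K9-monomethylated H3(1-15) peptide (75 nM), after 30 min compound exposure at room temperature.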
POLB inh: qHTS Assay for Inhibitors of DNA Polymerase Beta; P06746; AID 485314, 2010; Pol beta primer extension/strand displacement, fluorescence kinetic; Potency, µM (top dose mostly 114 µM), for the others: at the top dose activity change, negative = inhibition, most hits filed as inhibitors; 340,000 compounds, 1.3% hits; also: % is scaled to controls: 0 for no effect and ±100 for the full control effect
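Kinetic readout of DNA synthesis with strand displacement by Pol beta. Compound and 10 nM enzyme sit 15 min at room temperature; 50 nM substrate starts the reaction, read immediately and at 10 min.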
Active calls of the source: *; ? = inconclusive; · = no result shown; [ ] = remark or other dose. This is a sample that favours compounds with a hit; in the whole collection about 2.5% have one here. Calls follow the shape of the dose curve; as a rule, active = well fitted curve in the direction sought with a large enough effect; inconclusive = small, poorly fitted or top-dose-only effect, or another doubt; inactive = no such curve, though single readings can be large; an effect the other way counts as inactive or inconclusive. Potency is read from the fitted curve at half-maximal effect.

SMILES	POLH inh	APEX1 inh	Pol kappa inh	Pol iota inh	L3MBTL1 inh	POLB inh
O=C(NCCc1ccccc1)c1ccc(Cn2c(SCc3ccccc3F)nc3cccnc32)cc1	-15%	·	-23%	12%	·	3%
c1ccc(CSc2nc3ccccc3[nH]2)cc1	-23%	-3%	-5%	12%	·	2%
CC[n+]1c(/C=C/N(C)c2ccccc2)n(-c2ccccc2)c2ccc(-c3nc4ccccc4s3)cc21	?	?	21µM*	136%	-2%	-20%
COc1ccc(/C=C2/C(=O)N(c3ccccc3)N=C2C)cc1Br	?	7%	3%	1.3µM*	·	18%
O=c1cc(CN2CCN(c3ccc(O)cc3)CC2)nc2scc(-c3ccccc3)n12	-18%	?	-20%	?	-8%	11µM*
Cc1nnc2ccc(-c3ccc(NC(=O)c4ccco4)cc3)nn12	?	0%	0%	-24%	·	18µM*
CCCCC[C@H](O)/C=C/[C@H]1C=CC(=O)[C@@H]1C/C=C\CCCC(=O)O	·	3%	2%[19.4 µM]	·	?	3.2µM*
Cc1ccc(Sc2c(C)nn(-c3ccccc3)c2OC(=O)CC(C)C)cc1	·	·	-8%	?	·	0%
CCOC(=O)c1cnc(-n2nc(C)cc2C)[nH]c1=O	9%	0%	10%	?	5%	-3%
CCN(CC)c1ccc(NC(=O)C2CC(=O)N(Cc3ccccc3)C2)cc1 (stereo not drawn)	-13%	-9%	-3%	49%	32µM*	-2%
CCC(=O)Nc1nc(C)c(-c2csc(Nc3cccc(C(=O)O)c3)n2)s1	?	-2%	-19%	101%	-23%	1%
COc1ccc(Oc2ncc3nc(-c4cccs4)c(=O)n(C)c3n2)cc1	·	2%	-5%[60.1 µM]	·	·	·
CC(=O)c1ccc(S(=O)(=O)Nc2ccc(-c3ccc(N4CCCCC4)nn3)cc2)cc1	79µM*	·	-15%[60.1 µM]	?	·	?
COc1ccc(/C=C2\SC(=S)N(CCCC(=O)Nc3ccccc3C(=O)O)C2=O)cc1OC	89µM*	-11%	3%	?	·	-1%
O=[N+]([O-])c1ccc(-[n+]2ccc3ccccc3c2)c([N+](=O)[O-])c1	-25%	6%	79µM*	?	-13%	·
O=C(O)CCc1ccc(-c2ccc(Br)cc2)n1Cc1ccco1	56µM*	-7%	-38%	50µM*	-22%	?
Cc1cccc(OCc2cc(=O)n3c(-c4ccccc4)csc3n2)c1C	?	·	-34%	?	·	28µM*
COc1cccc(NC(=O)C(=O)NCC(c2cccnc2)N2CCN(c3ccccc3)CC2)c1 (stereo not drawn)	-15%	·	-22%	?	·	5%
COc1ccccc1C(=O)Nc1nnc(SCc2cc(=O)n3ccc(C)cc3n2)s1	-12%	·	-9%[60.1 µM]	8%	·	-1%
COc1ccc(CCNC(=O)/C=C/c2ccco2)cc1OC	2%	12%	-21%	?	-7%	11%
COc1ccccc1C(=O)Nc1cccc(C(=O)OCc2cc(=O)n3ccsc3n2)c1	-25%	·	-8%[60.1 µM]	-10%	·	3%
COc1ccc2nc3cc(Cl)ccc3c(Nc3cc(C(C)C)c(O)cc3C)c2c1	-15%	-3%	-3%	37%	?	-10%
Cc1nc2c(sc3nc4c(cc32)COC(C)(C)C4)c(=O)n1CC(=O)NCc1ccco1	?	?	-28%	?	-21%	?
Nc1cc2c3c(cccc3c1)C(=O)N(CCN1CCCC1)C2=O	2%	?	-40%	35µM*	12%	25µM*
CC(=O)Nc1ccc(C(=O)CSc2nnc(-c3ccccc3)n2-c2ccccc2)cc1	-9%	·	5%	?	·	10µM*
SMILES	POLH inh	APEX1 inh	Pol kappa inh	Pol iota inh	L3MBTL1 inh	POLB inh
COc1cc2c(cc1OC)C(c1cc(-c3cc(Cl)ccc3Cl)oc1C)=NCC2	·	·	-9%	-14%	·	·
COc1cc(/C=N/NC(=O)c2ccc3nc[nH]c3c2)cc(OC)c1OC	?	-6%	?	16µM*	11%	7.1µM*
O=C(Nc1ccc(N2CCCC2)c(Cl)c1)c1cccc(-c2cc3ccccc3oc2=O)c1	-22%	1%	-3%	13%	28µM*	7%
O=C(Nc1cccc([N+](=O)[O-])c1)c1cnccn1	11µM*	9%	?	-47%	-9%	40µM*
O=C(O)c1cc(NC2(c3ccccc3)C(=O)c3ccccc3C2=O)ccc1Cl	-8%	·	-18%	5%	·	-11%
COc1ccc(-c2cc(=O)[nH][nH]2)cc1OC	-17%	?	-3%	1.3µM*	·	37%
COc1ccc(-c2ccc(SCC(=O)NCc3ccco3)nn2)cc1OC	?	-6%	?	-37%	-2%	8%
COc1ccc(-n2c(SCC(=O)C(C)(C)C)nc3c(sc(=S)n3-c3ccccc3)c2=O)c(OC)c1	-5%	-12%	1%	11µM*	·	-4%
CCOc1ccc(/C=C2\SC(=O)N(c3ccc(O)cc3)C2=O)cc1OC	-1%	0%	-1%	1%	·	-19%
Cn1nc(C(=O)NCc2ccc(F)cc2)cc1C(=O)NCc1ccc(F)cc1	-10%	31%	-15%	-1%	5%	·
CCOc1ccc(-c2nnc(SCC(=O)Nc3ccc4c(c3)c3ccccc3n4CC)n2N)cc1	?	-2%	-37%	50µM*	-9%	40µM*
CC1CC(C)CN(C(=O)c2cccc(S(=O)(=O)Nc3cc(C(F)(F)F)ccc3Cl)c2)C1 (stereo not drawn)	-28%	-6%	-21%	14%	0%	56µM*
CCC(=O)Nc1ccc(S(=O)(=O)NCc2ccc3c(c2)CCN3C(=O)c2ccc(C)cc2)cc1	-12%	·	-14%[60.1 µM]	-5%	·	6%
COc1ccc(N2CCN(C(=O)c3cc(-c4ccc(C)c(F)c4)on3)CC2)cc1	-7%	·	-10%	15%	·	3%
O=c1[nH]c(=O)n(-c2ccccc2)c2c1C(C(F)(F)F)(C(F)(F)F)N=C(C1CCCCC1)N2	3%	-2%	-2%	142%	1%	22%
Cc1ccc(S(=O)(=O)C(CNC(=O)Cc2ccc(Cl)cc2)c2cccs2)cc1 (stereo not drawn)	-14%	·	-24%[60.1 µM]	-6%	·	41%
O=C(Cn1cnc2sc3c(c2c1=O)CCCC3)NCC(=O)Nc1c(F)cccc1F	-9%	75%	15%	-9%	·	0%
O=C(Nc1ccc(Oc2ccccc2)cc1)C1CCCO1 (stereo not drawn)	10%	13%	-10%	-13%	-9%	79µM*
Cc1cccc(CCNC(=O)c2cccc3c2C(=O)N(C2CCCCC2)C3)c1	?	-5%	-20%	-18%	·	11µM*
Nn1c(SCC(=O)NC(=O)NCc2ccco2)nnc1-c1ccc(OC(F)F)cc1	8.9µM*	?	?	?	·	?
O=c1c(-c2cccs2)nc2cnc(N3CCNCC3)nc2n1CCc1ccccc1	·	-6%	?	·	·	·
CN(C)c1ccc(CNS(=O)(=O)c2ccc3[nH]c4c(c3c2)CCCCC4)cc1	-11%	·	-7%	25%	·	9%
